Test results from PubChem BioAssay AID1159580 (chemical genetic matrix, 2015).
Among all 5,500 compounds or so, about 2,000 (36%) were called active. Inconclusive results (about 18%) are left out. Cut-off read from the data, not from the text of the source: active = normalized growth mostly below about 0.91 (no sharp cut-off); inconclusive = no clear call, values can overlap the other calls; inactive = mostly above about 0.92. This is one part of the list.

Experiment: chemical genetic growth profiling, strain panel (AID 1159580);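 note: tested at 20 µM; growth read once vehicle control cultures reached saturation at 30 °C; 1 = growth at the plate median or of vehicle wells; lower values mean less growth of the strain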
Details: S. cerevisiae deletion strains, growth OD

Measured: normalized growth

CS(=O)(=O)c1sc(C(=O)Sc2ccc(Cl)cc2)c2c1C=CCC2
active: locus YAR019C, strain CDC15, stronger effect = lower value 0.857 | locus YBL105C, strain PKC1, stronger effect = lower value 0.868 | locus YBR135W, strain CKS1, stronger effect = lower value 0.855 | locus YBR136W, strain MEC1, stronger effect = lower value 0.867 | locus YBR160W, strain CDC28, stronger effect = lower value 0.873 | locus YDL017W, strain CDC7, stronger effect = lower value 0.881 | locus YDL028C, strain MPS1, stronger effect = lower value 0.88 | locus YDL108W, strain KIN28, stronger effect = lower value 0.866 | locus YDL132W, strain cdc53, stronger effect = lower value 0.848 | locus YDL214C, strain PRR2, stronger effect = lower value 0.42 | locus YDR052C, strain DBF4, stronger effect = lower value 0.903 | locus YDR054C, strain cdc34, stronger effect = lower value 0.771 | locus YDR226W, strain ADK1, stronger effect = lower value 0.869 | locus YDR477W, strain SNF1, stronger effect = lower value 0.339 | locus YER123W, strain YCK3, stronger effect = lower value 0.368 | locus YER133W, strain GLC7, stronger effect = lower value 0.416 | locus YFL009W, strain cdc4, stronger effect = lower value 0.857 | locus YFL029C, strain CAK1, stronger effect = lower value 0.853 | locus YFR003C, strain YPI1, stronger effect = lower value 0.881 | locus YFR019W, strain FAB1, stronger effect = lower value 0.327 | locus YFR028C, strain CDC14, stronger effect = lower value 0.871 | locus YGR040W, strain KSS1, stronger effect = lower value 0.437 | locus YGR052W, strain FMP48, stronger effect = lower value 0.492 | locus YGR092W, strain DBF2, stronger effect = lower value 0.174 | locus YHR030C, strain SLT2, stronger effect = lower value 0.374 | locus YHR079C, strain IRE1, stronger effect = lower value 0.349 | locus YHR082C, strain KSP1, stronger effect = lower value 0.511 | locus YHR205W, strain SCH9, stronger effect = lower value 0.206 | locus YIL147C, strain SLN1, stronger effect = lower value 0.886 | locus YJL095W, strain BCK1, stronger effect = lower value 0.369 | locus YJL157C, strain FAR1, stronger effect = lower value 0.358 | locus YJR016C, strain ILV3, stronger effect = lower value 0.862 | locus YJR066W, strain TOR1 (second series), stronger effect = lower value 0.103 | locus YJR066W, strain TOR1, stronger effect = lower value 0.353 | locus YKL048C, strain ELM1, stronger effect = lower value 0.532 | locus YKL067W, strain YNK1, stronger effect = lower value 0.428 | locus YKL101W, strain HSL1, stronger effect = lower value 0.371 | locus YKL193C, strain SDS22, stronger effect = lower value 0.845 | locus YKL203C, strain TOR2, stronger effect = lower value 0.379 | locus YLR113W, strain HOG1, stronger effect = lower value 0.3 | locus YLR133W, strain CKI1, stronger effect = lower value 0.423 | locus YLR403W, strain SFP1, stronger effect = lower value 0.217 | locus YML070W, strain DAK1, stronger effect = lower value 0.397 | locus YMR001C, strain CDC5, stronger effect = lower value 0.836 | locus YMR205C, strain PFK2 (second series), stronger effect = lower value 0.458 | locus YMR277W, strain FCP1, stronger effect = lower value 0.838 | locus YNL006W, strain LST8, stronger effect = lower value 0.873 | locus YNL020C, strain ARK1, stronger effect = lower value 0.39 | locus YNL161W, strain CBK1, stronger effect = lower value 0.862 | locus YNL183C, strain NPR1, stronger effect = lower value 0.418 | locus YNL207W, strain RIO2, stronger effect = lower value 0.842 | locus YNL222W, strain SSU72, stronger effect = lower value 0.856 | locus YNL307C, strain MCK1 (second series), stronger effect = lower value 0.221 | locus YOL078W, strain AVO1, stronger effect = lower value 0.839 | locus YOL136C, strain PFK27, stronger effect = lower value 0.375 | locus YOR061W, strain CKA2, stronger effect = lower value 0.256 | locus YOR119C, strain RIO1, stronger effect = lower value 0.527 | locus YOR231W, strain MKK1, stronger effect = lower value 0.353 | locus YOR329C, strain SCD5, stronger effect = lower value 0.876 | locus YPL031C, strain PHO85, stronger effect = lower value 0.308 | locus YPL153C, strain RAD53, stronger effect = lower value 0.279 | locus YPL204W, strain HRR25, stronger effect = lower value 0.286 | locus YPL209C, strain IPL1, stronger effect = lower value 0.854 | locus YPL256C, strain CLN2, stronger effect = lower value 0.521 | locus YPR025C, strain CCL1, stronger effect = lower value 0.863 | strain TSCII, stronger effect = lower value 0.841
inactive: locus YDL101C, strain DUN1, stronger effect = lower value 0.92 | locus YJL128C, strain PBS2, stronger effect = lower value 0.894 | locus YPR106W, strain ISR1, stronger effect = lower value 0.928 | locus YPR111W, strain DBF20, stronger effect = lower value 0.929 | strain NNK1, stronger effect = lower value 0.907
